Measurements published in paper PMC5540273 (PLoS ONE, 2017).

Assays:
Conditions in all cases: concentration: 1 μM, replicates: in singlicate; n = 1
MAP4K2 = tested on: MAP4K2
MAP4K3 = tested on: MAP4K3
MAP4K4 = tested on: MAP4K4
MAP4K5 = tested on: MAP4K5
MAPKAPK2 = tested on: MAPKAPK2
MAPKAPK5 = tested on: MAPKAPK5
MARK1 = tested on: MARK1
MARK2 = tested on: MARK2
MARK3 = tested on: MARK3
MARK4 = tested on: MARK4
MAST1 = tested on: MAST1
MEK1 = tested on: T1, MEK1
T1 construct: gene MAP2K1

MEK2 = tested on: T2, MEK2
T2 construct: gene MAP2K2

MEK3 = tested on: T3, MEK3
T3 construct: gene MAP2K3

MEK4 = tested on: T4, MEK4
T4 construct: gene MAP2K4

MEK5 = tested on: T5, MEK5
T5 construct: gene MAP2K5

MEK6 = tested on: T6, MEK6
T6 construct: gene MAP2K6

MELK = tested on: MELK
MERTK = tested on: MERTK
MET = tested on: MET
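Also: KINOMEscan kinase panel screen.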

SMILES	%Inh (MAP4K2)	%Inh (MAP4K3)	%Inh (MAP4K4)	%Inh (MAP4K5)	%Inh (MAPKAPK2)	%Inh (MAPKAPK5)	%Inh (MARK1)	%Inh (MARK2)	%Inh (MARK3)	%Inh (MARK4)	%Inh (MAST1)	%Inh (MEK1)	%Inh (MEK2)	%Inh (MEK3)	%Inh (MEK4)	%Inh (MEK5)	%Inh (MEK6)	%Inh (MELK)	%Inh (MERTK)	%Inh (MET)
CCn1c(-c2ccccc2)nc2cnccc21 [SB-733416]	0%	9%	18%	8%	34%	0%	13%	0%	10%	26%	0%	0%	0%	0%	25%	37%	0%	0%	24%	0%
Fc1ccc(-c2nc[nH]c2-c2ccncc2)cc1 [SB-217360]	0%	2%	10%	0%	0%	0%	12%	4%	0%	30%	0%	36%	58%	32%	6%	66%	0%	0%	19%	0%
CNCc1ccc2nc(NC(=O)c3ccc(C(C)(C)C)cc3)cn2c1	22%	0%	0%	0%	0%	5%	0%	0%	9%	4%	50%	32%	27%	8%	30%	34%	11%	0%	5%	6%
CNc1nc(-c2ccc3c(N)n[nH]c3c2)cc(N2C[C@@H](C(=O)Nc3ccccc3)CC[C@H]2C)n1 [GSK2298859]	0%	0%	6%	0%	0%	0%	0%	0%	0%	11%	0%	0%	0%	0%	7%	7%	0%	58%	35%	0%
Cc1nccc(-c2c(-c3ccc(F)cc3)ncn2CCCN2CCOCC2)n1.Cl [SB-282975]	0%	1%	30%	37%	0%	4%	0%	4%	7%	45%	71%	1%	33%	2%	9%	19%	0%	19%	24%	0%
CNc1nc(-c2ccc3c(N)n[nH]c3c2)cc(N2C[C@@H](C(=O)NC3CCCCC3)OC[C@H]2C)n1 [GSK2375584]	0%	0%	15%	9%	17%	2%	10%	0%	0%	18%	0%	8%	11%	0%	11%	14%	0%	57%	2%	0%
COc1ccc(Nc2nccc(N3CCC(NC(=O)C(C)c4ccc(Cl)cc4)C3)n2)cc1 (stereo not drawn) [GSK1379735]	0%	11%	4%	0%	32%	0%	0%	0%	12%	0%	0%	0%	0%	0%	20%	13%	0%	7%	33%	0%
O=C(Nc1n[nH]c2nc(-c3ccco3)c(Br)cc12)C1CCN(Cc2ccccc2)C1.O=C(O)[C@H](O)[C@@H](O)C(=O)O (stereo not drawn) [SB-742034]	14%	2%	0%	0%	5%	5%	27%	14%	0%	14%	13%	1%	25%	21%	20%	32%	16%	2%	0%	0%
O=c1cc(N2CCOCC2)nc2n(Cc3cccc(Cl)c3Cl)c3ccccc3n12 [GSK2299009]	0%	0%	0%	0%	32%	0%	7%	0%	0%	23%	0%	0%	0%	0%	34%	75%	0%	89%	41%	0%
Cn1cnc2c(N)ncnc21 [SKF-97623]	0%	14%	0%	13%	25%	0%	0%	0%	0%	0%	44%	0%	0%	13%	0%	23%	0%	0%	16%	2%
O=C(Nc1n[nH]c2cc(-c3ccsc3)ccc12)C1CC1 [SB-732932]	25%	0%	18%	2%	0%	24%	0%	24%	0%	12%	36%	11%	16%	17%	18%	50%	0%	0%	14%	0%
NS(=O)(=O)c1cccc(N/C=C2\C(=O)Nc3ccc(S(=O)(=O)Cc4c(Cl)cccc4Cl)cc32)c1 [GSK398099]	0%	19%	28%	0%	20%	0%	0%	0%	0%	0%	0%	0%	0%	1%	23%	14%	0%	0%	0%	23%
CNC(=O)c1ccc(C)c(-n2c(C)cc(OCc3ccc(F)cc3F)c(Br)c2=O)c1	0%	0%	0%	0%	0%	0%	0%	1%	0%	0%	0%	0%	0%	0%	0%	0%	0%	14%	0%	0%
Cn1cncc1C(=O)NC1CCN(c2ccnc(Nc3ccc(F)cc3)n2)C1 (stereo not drawn) [GSK1379717]	0%	0%	7%	30%	4%	0%	0%	0%	0%	0%	0%	0%	0%	11%	28%	3%	0%	0%	5%	0%
Cl.Cl.Cl.N#Cc1ccc(CCNc2nccc(-c3cccc(CN4CCNCC4)c3)n2)cc1 [GSK2137462]	0%	8%	21%	4%	0%	0%	0%	6%	25%	0%	0%	0%	0%	5%	20%	35%	7%	38%	20%	0%
COc1nccc(-c2c(-c3ccc(F)cc3)ncn2CCCN2CCOCC2)n1 [SB-282852]	0%	0%	0%	0%	5%	0%	0%	7%	24%	0%	20%	0%	25%	31%	23%	7%	0%	0%	19%	0%
COc1ccc(CSc2nnc(-c3ccc4ncsc4c3)o2)cc1C(F)(F)F	0%	0%	0%	0%	0%	0%	0%	24%	0%	2%	0%	0%	9%	9%	0%	0%	24%	0%	16%	0%
COc1ccc(Nc2nccc(N3CCC(NC(=O)c4cc5ccccc5s4)C3)n2)cc1 (stereo not drawn) [GSK1379738]	0%	2%	0%	0%	0%	0%	0%	0%	3%	0%	0%	0%	0%	0%	23%	10%	0%	0%	0%	0%
COC(=O)C(NC(=O)NC1CCN(c2ccnc(Nc3ccc(F)cc3)n2)C1)c1ccccc1 (stereo not drawn) [GSK1379712]	0%	0%	1%	2%	18%	6%	0%	7%	1%	8%	0%	19%	0%	0%	16%	86%	0%	20%	0%	0%
COc1cc2ncnc(Nc3cccc(Br)c3)c2cc1OC.Cl [GI230329]	0%	0%	0%	0%	0%	0%	0%	0%	0%	5%	20%	0%	0%	0%	20%	86%	0%	0%	45%	0%
CC(=O)c1cccc(NC(=O)NC2CCN(c3ccnc(Nc4ccc(F)cc4)n3)C2)c1 (stereo not drawn) [GSK1379710]	11%	8%	13%	16%	16%	0%	0%	0%	16%	0%	30%	6%	16%	9%	57%	34%	9%	12%	40%	0%
